KB-V1 MDR tox – kills drug-selected multidrug resistant KB-V1 cells; Potency, µM (highest dose often 46.1 µM), actives largely listed as cytotoxic; AID 1347076; KB-V1 MDR cells viability, CellTiter-Glo, 72 h; 400,000 compounds, 3.4% hits; also: % is scaled to controls: 0 for no effect and ±100 for the full control effect; nearly all actives have a fitted effect of over 60% in size
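Compound-treated KB-V1 multidrug-resistant cells, 72 h, 37 degrees C; viability by CellTiter-Glo. Fitted qHTS curves give the values.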
HT1080 IDH1KD tx – toxicity to HT-1080 IDH1 knockdown cells (counter line) | Potency, µM (top dose mostly 46.1 µM), inactives show top-dose activity, negative = toxicity, actives largely listed as cytotoxic | AID 686971 | 360,000 compounds, 2% hits | HT-1080 IDH1 knockdown viability, ATP luminescence, 48 h;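 also: 0% = DMSO wells and -100% = cell-free medium wells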
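Luminescent ATP read-out (CellTiter-Glo, 10 min at room temperature) after 48 h compound exposure at 37 °C gave viability of IDH1-knockdown HT-1080 cells. Activity was normalised to DMSO and cell-free wells, then fitted as concentration-response curves.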
KB-3-1 tox – KB-3-1 parental cell cytotoxicity | KB-3-1 viability, CellTiter-Glo ATP luminescence, 72 h | Potency, µM (highest dose often 46.1 µM), usual class: cytotoxic | 400,000 compounds, 1.4% hits | AID 1347075; also: % is scaled to controls: 0 for no effect and ±100 for the full control effect; nearly all actives have a fitted effect of over 60% in size
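Viability of parental KB-3-1 cells, measured by CellTiter-Glo luminescence, followed a 72 h incubation at 37 °C with pinned compounds in phenol-red-free DMEM containing 10% FBS.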
HT1080NT lethal – kills 2HG-producing HT-1080-NT fibrosarcoma cells; HT-1080-NT fibrosarcoma viability, CellTiter-Glo ATP luminescence, 48 h; Potency, µM (highest dose often 46.1 µM), without a hit: at the top dose activity, negative = less viability, usual class: cytotoxic; 360,000 compounds, 1.6% hits;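 also: NT is the 2HG producing partner of a matched IDH1 knockdown line; 0% = DMSO-treated cells and -100% = media-only wells without cells; nearly all actives have a fitted effect of over 55% in size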
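Fibrosarcoma NT cells, 750 per well in 5% FBS RPMI, were exposed to compound for 48 hours. Viability: CellTiter-Glo luminescence.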
SW480 rerep – induces DNA re-replication in SW480 colon adenocarcinoma cells; SW480 DNA re-replication, Hoechst DNA content imaging, 48 h; Potency, µM (highest dose often 46.1 µM), for the others: at the top dose re-replication activation, usual class: activators; 340,000 compounds, 1.8% hits; also: % of control where 0% means no effect; nearly all actives have a fitted effect of over 55% in size
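Readout is total intensity of Hoechst-stained nuclei, excited at 405 nm and collected at 500-530 nm. Compound treatment lasted 48 hr at 37 C in 5% CO2 before staining.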
MCF10A rereplic – induces DNA re-replication in MCF 10a normal breast cells. 350,000 compounds, 2.9% hits. Potency, µM (titrated, usually from 46.1 µM), for the others: top-dose activity, positive = re-replication, most hits filed as activators. MCF 10A DNA re-replication, Hoechst nuclear intensity, 48 h. AID 624296; also: % of control where 0% means no effect; nearly all actives have a fitted effect of over 50% in size
The depositor's hits bear a star; i = inactive; u = inconclusive; x = no result shown; ! = repeats disagree; [ ] = another dose, or the depositor's remark. Rows were chosen to be rich in hits. Some 7.9% of all compounds tested hit in one or more screens of this group. Calls follow the shape of the dose curve; as a rule, active = well fitted curve in the direction sought with a large enough effect; inconclusive = small, poorly fitted or top-dose-only effect, or another doubt; inactive = no such curve, though single readings can be large; an effect the other way counts as inactive or inconclusive. Potency is read from the fitted curve at half-maximal effect.

SMILES	KB-V1 MDR tox	HT1080 IDH1KD tx	KB-3-1 tox	HT1080NT lethal	SW480 rerep	MCF10A rereplic
O=C(NCc1cccnc1)c1cc(Sc2cccc(Cl)c2)nc2ccccc12	16µM*	0%	u	-15%	1%	u
COc1cc(C(=O)N=c2sccn2C)c([N+](=O)[O-])cc1OC	i	-1%	i	12%	-15%	0%
Cc1cccc(NC(=O)c2sc3ncnc(N(C)C4CCCCC4)c3c2C)c1C	i	x	i	x	x	x
Nc1ccc(CCCC(=O)NCc2cccnc2)cc1	i	6%	i	12%	x	x
CCCCN1C(=O)C(CC(=O)NC2CCCC2)CC(C(=O)N2CCCCCC2)=C1C (centres undefined)	i	4%	x	-4%	x	x
O=C(Nc1cc(Cl)ccc1Cl)c1cc(S(=O)(=O)N2CCc3ccccc3C2)ccc1F	i	x	i	x	x	x
O=C(c1ccc(Br)c([N+](=O)[O-])c1)N1CCN(Cc2ccccc2)CC1	i	1%	i	-10%	-5%	13%
CCc1ccc(C2c3c(oc4ccc(C)cc4c3=O)C(=O)N2c2nc(C)c(C)s2)cc1 (centres undefined)	i	x	i	x	x	x
O=C(Cc1ccccc1F)Nc1nc(-c2ccc(F)c(F)c2)cs1	u	u	u	u	u	16µM*
CCOc1ccc(CN(C(=O)c2ccccn2)c2ccc(OC)c(Cl)c2)cc1	u	u	u	u	u	23µM*
CCOC(=O)C1CCCN(C(=O)c2cc3c(C)nc4ccccc4c3o2)C1 (centres undefined)	13µM*	-6%	i	0%[9.24 µM]	-1%	20%
O=C(Nc1ccc(NC(=O)c2cccs2)cc1)c1ccc2c(c1)OCO2	i	12µM*	i	u	4%	0%
CC(C)Cc1ccc(CN2CCCC(NC(=O)c3cnc4ccccn4c3=O)C2)cc1 (centres undefined)	u	-7%	16µM*	-11%	u	u
N#C/C(=C/c1ccc(N2CCCCC2)o1)c1cccc(F)c1	i	4µM*	i	u	8.2µM*	7.3µM*
Cc1ccc(CNC(=O)c2cc3c(C)nc4ccccc4c3o2)cc1	i	-1%	i	4%	-3%	4%
Cc1ccc(CNC(=S)Nc2ccc3c(c2)c(=O)n(C)n3Cc2cccc(C(F)(F)F)c2)cc1	i	u	i	u	x	x
COc1ccc([C@H]2CC(=O)C=C(c3ccc(OC)cc3OC)C2)cc1	1.5µM*	2.1µM*	0.82µM*	2.3µM*	13µM*	u
CCN(C(=O)c1coc(=O)c(Br)c1)c1ccc2c(c1)OCO2	i	u	i	u	u	13µM*
CCc1cccc(CC)c1NC(=O)C1SC(=Nc2ccccc2C)C(c2nc3ccccc3s2)=C1N (centres undefined)	i	-13%	u	-22%	8.2µM*	u
COc1ccccc1-n1c(SCC(=O)c2ccc(O)cc2O)nc2cc([N+](=O)[O-])ccc21	16µM*	u	i	u	-6%	u
Cn1c(O)c(/C=N/NC(=O)c2cc3ccccc3cc2O)c2ccccc21	i	u	u	16µM*	u	21µM*
Cc1cc(C)c2cc(CN(Cc3ccco3)C(=O)NCc3ccccc3)c(=O)[nH]c2c1	i	-19%	u	-17%	u	u
O=S(=O)(c1ccc(C(F)(F)F)cc1)N1CCN(c2nc(-c3cccs3)nc3ccccc23)CC1	x	-3%	x	5%	x	x
COC(=O)c1cc2oc(C)cc2n1Cc1ccc(Br)cc1F	i	x	i	x	x	x
CCCC(=O)N(Cc1cc(=O)[nH]c2ccccc12)c1cccc(C)c1	i	-14%	i	-6%	9%	-1%
SMILES	KB-V1 MDR tox	HT1080 IDH1KD tx	KB-3-1 tox	HT1080NT lethal	SW480 rerep	MCF10A rereplic
C/C(=N\Nc1ncnc2sc(C)c(C)c12)c1ccccn1	u	0.52µM*	u	0.92µM*	u	u
CCc1nc2sc(C#N)c(N)c2c2c1CCCC2	i	4%[9.24 µM]	i	3%	2%	22%
C/C(=N\N)c1c(-c2ccccc2)c2cc(C)ccc2[nH]c1=O	i	10%	i	13%	u	5%
Cc1[nH]c2ccccc2c1/C=N/Nc1nc(N2CCCCC2)nc(N2CCCCC2)n1	u	0%	i	-10%	-5%	11%
COc1ccccc1OCc1ccc(C(=O)Nc2ccccc2)cc1	i	4%	i	8%	-2%	1%
CCCCCn1c(=O)[nH]c2cc(C(=O)NCc3ccc(OC)cc3)ccc2c1=O	i	x	i	x	x	x
Cc1ccc(CNC(=O)CS(=O)(=O)c2cccc3nsnc23)cc1	i	x	u	x	x	x
O=C(Cn1cc(S(=O)(=O)N2CCCC2)c(S(=O)(=O)N2CCCC2)c1)Nc1cccc(F)c1	i	x	i	x	x	x
O=C(O)c1ccc(CNS(=O)(=O)c2ccc(Oc3ccccc3Cl)cc2)cc1	i	-4%	i	-14%	0.16µM*	u
CCCN1CCN(c2ncnc3c2nnn3Cc2ccccc2)CC1	16µM*	u	u	-16%	21µM*	u
CC(C)(C)OC(=O)N1CC=C2C(C#N)=C(N)C(C#N)(C#N)[C@H](c3cccnc3)[C@H]2C1	u	0%	u	6%	-2%	2%
Cc1ccc(CNC(=O)C(=O)NCCC2CCCCN2S(=O)(=O)c2ccc(C)cc2)cc1 (centres undefined)	3.7µM*	-8%	i	-1%	u	u
CCC(=O)Nc1nonc1-c1nc2ccccc2n1Cc1cccc2ccccc12	u	0.73µM*	0.92µM*	u	7.3µM*	0.37µM*
Cc1ccc(C)c(S(=O)(=O)N2CCN(C(=O)c3cc(-c4cccs4)nn3-c3ccccc3)CC2)c1	6.5µM*	-8%	u	-5%	-1%	u
COCc1cc(=O)n2[nH]cc(-c3ccccc3)c2n1	u	-27%	u	-5%	1%	u
CCn1nnc(NC(=O)c2ccc([N+](=O)[O-])o2)n1	i	u	u	u	u	15µM*
Cc1cccc(CN2C(=O)N/C(=C/c3ccc(C)s3)C2=O)c1	15µM*	u	23µM*	-27%	u	7.3µM*
